Screening data from PubChem BioAssay.
Most compounds without a hit are left out; they make up all but 11% or so of the library.
G9a inh = qHTS Assay for Inhibitors of Histone Lysine Methyltransferase G9a; Potency, µM (doses to about 102 µM), without a hit: at the highest dose activity, negative = inhibition, actives largely listed as inhibitors; 8.8% of 350,000 active; AID 504332, 2011; Histone-lysine N-methyltransferase EHMT2 (Homo sapiens), Q96KQ7; G9a H3K9 monomethylation, AlphaScreen, 2 h; also: potency is read from the fitted curve at half-maximal effect; nearly all actives have a fitted effect of over 75% in size
Target sequence (Q96KQ7 913-1193 limits assumed): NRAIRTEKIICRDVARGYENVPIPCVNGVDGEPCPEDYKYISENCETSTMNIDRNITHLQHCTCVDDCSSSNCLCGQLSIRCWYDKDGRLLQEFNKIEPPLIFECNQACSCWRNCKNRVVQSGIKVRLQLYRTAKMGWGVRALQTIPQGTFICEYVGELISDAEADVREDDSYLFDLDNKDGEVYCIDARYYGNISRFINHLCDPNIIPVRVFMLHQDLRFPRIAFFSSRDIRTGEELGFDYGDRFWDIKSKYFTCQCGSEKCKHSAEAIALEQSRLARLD
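AlphaScreen read-out: biotin-H3K9 peptide (500 nM) methylation by 20 nM enzyme with 20 uM SAM, 2 h at room temperature after 15 min compound preincubation; anti-monomethyl H3K9 antibody plus donor/acceptor beads, 10 min dark.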
Sfp inh = qHTS Assay for Inhibitors of Bacillus subtilis Sfp phosphopantetheinyl transferase (PPTase); 4'-phosphopantetheinyl transferase ffp (Bacillus subtilis), Q9F4F7; 3.5% of 310,000 active; Potency, µM, without a hit: largest response in the series, negative = inhibition, usual class: inhibitors; Biochemical Sfp PPTase activity, qHTS; AID 1490, 2009;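 also: the enzyme is Sfp with the accession as filed and its product quenches rhodamine fluorescence; potency is read from the fitted curve at half-maximal effect; 0% = enzyme reaction without inhibitor and -100% = no enzyme wells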
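Fluorescence-quenching assay: 15 nM Sfp-PPTase preincubated 15 min at room temperature with compound, then 5 uM rhodamine-CoA and 12.5 uM BHQ-2-labelled YbbR peptide added. Fluorescence (ex 525/em 598 nm) read at start and after 30 min; difference gives rate.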
Coupling enz = qHTS Assay for Inhibitors of Fructose-1,6-bisphosphate Aldolase from Giardia Lamblia: Coupling assay counterscreen; coupling enzyme system counterscreen, AmpLite Red fluorescence; activity change, negative = inhibition, % at 58.2 µM, hits read low; 0.67% of 290,000 active; AID 2472, 2010; in the data active = activity change below about -30%
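First, compound is pin-transferred into glyceraldehyde-3-phosphate coupling-enzyme reagent at 57.5 uM final and held 10 min at RT. Next, substrate, coupling system and AmpLite Red are added. After 20 min RT, fluorescence (525/598 nm) is read.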
Tau fluor cs = Counterscreen qHTS for Inhibitors of Tau Fibril Formation, Fluorescence Polarization. 0.93% of 280,000 active. Potency, µM (highest dose often 57.7 µM), for the others: at the top dose activity change, negative = decrease. tau K18 P301L Alexa594 fluorescence, heparin fibrillization; also: potency is read from the fitted curve at half-maximal effect; nearly all actives have a fitted effect of over 55% in size
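Human tau K18 P301L (15 uM unlabeled, 0.24 uM Alexa 594-labeled) in 100 mM sodium acetate pH 7 with 20 uM heparin, 6 hr at 37 C. ThT 30 uM added, 1 hr ambient; Alexa 594 FP and total fluorescence read at 555/632 nm.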
Tau ThT inhib = qHTS for Inhibitors of Tau Fibril Formation, Thioflavin T Binding; Potency, µM (top dose mostly 57.4 µM), for inactives: at the highest dose activity, negative = inhibition, usual class: inhibitors; Microtubule-associated protein tau (Homo sapiens), P10636; recombinant tau K18 P301L, heparin-induced fibrillization, ThT fluorescence; 2.1% of 270,000 active; also: potency is read from the fitted curve at half-maximal effect; nearly all actives have a fitted effect of over 55% in size
Target sequence (P10636 561-689 P618L limits assumed): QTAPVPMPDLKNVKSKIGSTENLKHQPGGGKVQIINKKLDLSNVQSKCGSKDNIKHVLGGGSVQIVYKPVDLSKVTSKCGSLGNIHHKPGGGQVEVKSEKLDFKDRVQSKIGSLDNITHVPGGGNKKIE
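Fibril formation assay: tau K18 P301L at 15 uM with trace Alexa 594 label, heparin inducer 20 uM, pH 7 sodium acetate buffer, 37 C for 6 hr; endpoint ThT signal.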
Tau FP inhib = qHTS for Inhibitors of Tau Fibril Formation, Fluorescence Polarization | Microtubule-associated protein tau (Homo sapiens), P10636 | K18 P301L tau heparin fibrillization, Alexa594 FP, 6 h | Potency, µM (doses to about 57.7 µM), for the others: at the top dose activity, negative = inhibition, most hits filed as inhibitors | 0.39% of 280,000 active; also: potency is read from the fitted curve at half-maximal effect; nearly all actives have a fitted effect of over 55% in size
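Human tau K18 […] P301L fragment, 15 uM unlabeled plus 0.24 uM Alexa 594-labeled tau (final), with compound and 20 uM heparin in 100 mM sodium acetate pH 7; 6 hr at 37 C, then Alexa 594 FP read.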
Starred values were filed as active, the others as inactive; ? = inconclusive; · = no result given; [ ] = remark or other dose. Unless noted, calls follow the shape of the dose curve; as a rule, active = well fitted curve in the direction sought with a large enough effect; inconclusive = small, poorly fitted or top-dose-only effect, or another doubt; inactive = no such curve, though single readings can be large; an effect the other way counts as inactive or inconclusive. Unless noted, % is scaled to controls: 0 for no effect and ±100 for the full control effect.

SMILES	G9a inh	Sfp inh	Coupling enz	Tau fluor cs	Tau ThT inhib	Tau FP inhib
CCc1ccccc1NC(=O)C(=O)NCCc1sc(-c2cccc(F)c2)nc1C	-2.5%[59 µM]	·	·	3.4%	-4.0%	-1.5%
COc1ccc2[nH]cc(CCNc3nc(-c4ccoc4)nc4ccccc34)c2c1	·	-5.2%	-6.3	31.6µM*[quencher]	?	?
Cc1cc(C)c2c(=O)n(CC(=O)Nc3cccc(F)c3)sc2n1	0.316µM*	3.16µM*	1.7	-22.6%	14.1µM*	14.1µM*
CSc1nncc(/C(C)=N\Nc2ccccc2)n1	?	2.3%	-0.2	-7.9%	2.82µM*	-3.5%
Cc1ccc2c(c1)c1c(n2CC(O)CNC(C)(C)C)CCCC1 (centres undefined)	50.1µM*	11.7%	-0.6	-25.0%	-13.4%	-5.1%
c1ccc2[nH]c(CCCc3nc4ccccc4[nH]3)nc2c1	56.2µM*	16.1%	-2.4	·	·	·
COC(=O)N/N=C/c1cc([N+](=O)[O-])cc(Br)c1O	4.2%[59 µM]	20.5%	1.5	-3.9%	?	-0.6%
COc1ccc2c(c1)c(C(=O)N/N=C/c1cccc(Br)c1)c(C)n2C	4.5%	-1.8%	-44.8*	-19.2%	?	7.9%
CC(C)CCOc1ccc(/C=C2\CCn3c2nc2cc(C(=O)O)ccc2c3=O)cc1	50.1µM*	8.8%	0.1	-11.5%	?	-10.8%
COc1ccc(N2CCN(C(=O)c3ccc4ccccc4n3)CC2)cc1	70.8µM*	16.3%	5.5	-13.1%	-10.0%	11.1%
O=C(CC1NCCNC1=O)Nc1cccc(F)c1 (centres undefined)	10.2%[59 µM]	·	·	-14.3%	-10.1%	-7.3%
CN1C(=O)Cc2cc(S(=O)(=O)N3CCN(c4cccc(C(F)(F)F)c4)CC3)ccc21	7.4%	13.3%	·	2.0%	-2.0%	-2.2%
CCCn1c(N)c(N(CCOC)C(=O)c2ccc([N+](=O)[O-])cc2Cl)c(=O)[nH]c1=O	50.1µM*	2.2%	-1.1	·	·	·
Cc1nn(-c2ccccc2)c2c1N(CC(=O)N1CCN(c3cccc(Cl)c3)CC1)C(=O)CS2	-4.2%[59 µM]	·	·	-8.6%	-3.6%	?
COc1ccc(CNC(=O)c2ccc3c(c2)N(Cc2ccccc2)C(=O)c2ccccc2S3(=O)=O)cc1	-0.5%[59 µM]	·	·	?	2.0%	?
Cc1nnc(NC(=O)CSc2ccccn2)s1	1.1%	1.2%	1.5	0.7%	-9.4%	9.4%
Cc1ccc2cc(C(c3nnnn3CC3CCCO3)N3CCc4ccccc4C3)c(=O)[nH]c2c1 (centres undefined)	?	10µM*	-38.3*	-8.4%	-17.8%	-3.8%
Cc1ccc(NC(=O)CC2NCCNC2=O)cc1Cl (centres undefined)	·	-7.2%	-2.0	2.7%	11.0%	-0.9%
CC1CC(=O)Nc2ccccc2N1C(=O)CSc1ncnc2sccc12 (centres undefined)	12.8%[59 µM]	·	·	·	·	·
CCCCn1c(N)c(N(Cc2ccccc2OC)C(=O)C(C)Oc2ccc(Cl)cc2)c(=O)[nH]c1=O (centres undefined)	30.5%	21.6%	·	·	·	·
Cc1ccc(-c2nn3c(C)nnc3s2)cc1NC(=O)c1ccc(-c2cccc(Cl)c2)o1	?	22.4µM*	2.1	-7.9%	?	-2.7%
O=[N+]([O-])c1cc([N+](=O)[O-])c(Oc2cccnc2Br)cc1NN1CCCCC1	39.8µM*	2.2%	3.7	·	·	·
Cc1ccc(C)c(N2CCN(C(=O)c3ccc4nc(-c5ccco5)c(-c5ccco5)nc4c3)CC2)c1	-8.1%[0.0925 µM]	20µM*	·	-22.1%	?	7.6%
C=CCn1c(C(CC(C)C)CC(C)O)n[nH]c1=S (centres undefined)	28.2µM*	-13.3%	2.5	-5.3%	-4.7%	-6.3%
COc1cccc(NC(=S)N/N=C2\CC3CCC2(C)C3(C)C)c1 (centres undefined)	-34.0%	-2.1%	-1.7	-7.7%	-5.8%	6.1%
SMILES	G9a inh	Sfp inh	Coupling enz	Tau fluor cs	Tau ThT inhib	Tau FP inhib
CC(O/N=C/c1ccc(OC(F)F)cc1)C(=O)Nc1cccc(S(=O)(=O)N2CCOCC2)c1 (centres undefined)	13.9%[59 µM]	9.6%	-3.4	-25.3%	-3.8%	-3.8%
CN(C)c1ccc(CNCCC(Cc2ccccc2)c2ccco2)cc1 (centres undefined)	22.4µM*	44.7µM*	0.1	-27.5%	?	4.4%
COc1ccccc1-c1cn(-c2ccccc2)c(=S)[nH]1	12.4%	?	-3.9	·	·	·
COC(=O)c1ccc(C(=S)N2CCOCC2)cc1	?	22.4µM*	4.8	-4.1%	-4.0%	-4.9%
Cc1ccc(OCCOCCN2CCN(C)CC2)c(C(C)(C)C)c1	14.1µM*	50.1µM*	-2.3	·	·	·
CC(C)CCSc1cc(NCCO)c([N+](=O)[O-])c2nonc12	50.1µM*	-13.4%	-16.2	-29.8%	?	2.0%
N#Cc1c(/N=C/c2ccc(Br)s2)sc2c1CCC2	?	5.1%	-0.2	-13.7%	?	-5.9%
CCC(C)C(NC(=O)CCC(=O)OCC(=O)[C@@]1(O)CCC2[C@@H]3CCC4=CC(=O)C=C[C@]4(C)C3[C@@H](O)C[C@@]21C)C(=O)O (some centres undefined)	5.8%	15.9%	3.6	·	·	·
CCCCNC(=S)N1CCN(C)CC1	11.2µM*	10µM*	1.9	6.4%	0.2%	13.8%
CN1CCN(C(=O)c2cc3c(ccc4ccccc43)oc2=O)CC1	50.1µM*	-1.1%	-3.3	-0.5%	5.6%	1.9%
CCOc1cc(CN2CCN(c3ncccn3)CC2)ccc1OC	·	-9.1%	-3.4	·	·	·
COc1cc(CC(=O)OCC(=O)NCCc2ccc(S(N)(=O)=O)cc2)cc(OC)c1OC	13.3%[2.33 µM]	·	·	·	·	·
O=C(N/N=C/c1c[nH]c2ccc(Br)cc12)C1CC1	-34.1%	8.3%	0.4	-28.5%	?	17.0%
COc1ccc(CNC(=O)C(=O)NCC(c2cccnc2)N2CCN(c3ccccc3)CC2)cc1 (centres undefined)	1.2%[59 µM]	·	·	-2.0%	-0.5%	-0.8%
Nc1ncnc2oc(-c3ccco3)c(-c3ccco3)c12	5.62µM*	20µM*	-30.8*	?	20µM*	?
